Test results: PubChem BioAssay AID651821 (The Scripps Research Institute Molecular Screening Center, 2012)
The whole screen tested about 370,000 compounds, of which about 4,700 (1.3%) were called active.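 Rule for the calls: active = inhibition above the plate cutoff, the mean of all test compounds on that plate plus 3 SD (cut at about 35% in these data); inactive = the rest.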 Many of the other results were omitted from the sample, so actives are more common in it than they were.

Assay: small molecules binding CAG repeat RNA – biochemical, fluorescence, primary screen (AID 651821);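 note: 0% = DMSO alone and 100% = 100 µM mitoxantrone as full dye displacement; higher means more dye released from RNA so lower well fluorescence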
Conditions: r(CAG) RNA repeat, TO-PRO-1 dye displacement fluorescence; at 3 µM; hits give high values

inhibition, inactive:
CCOC(=O)c1nnn(CC(=O)Nc2cccc(F)c2)c1C(=O)OCC -2.22%
COc1cc(/C=C/C(=O)OCC(=O)NC(=O)NCc2ccccc2)ccc1OCC#N -3.56%
C=CCn1c(C2CC(=O)N(c3ccc(C)cc3)C2)nc2ccccc21 (stereo not given) -6.52%
Cc1ccc(C2=CCN(C)C(=O)N2c2ccc(Cl)cc2)cc1 6.97%
Cc1[nH]c2ccc(S(N)(=O)=O)cc2c1C 2.18%
COc1ccc(C2CC=C(C(=O)O)C(c3ccccc3F)N2S(=O)(=O)c2ccc(C)cc2)cc1OC (stereo not given) 24.2%
CN(CCc1ccccc1)C(=O)Cn1nc(-c2ccccc2)ccc1=O -2.33%
CC1(C)OC(=O)C2=C(CC(CCc3ccccc3)OC2c2ccc(Cl)cc2)O1 (stereo not given) 3.44%
CCc1ccc(C(=O)CSc2nnc(C)c(=O)[nH]2)cc1 1.9%
COc1ccc(Cn2ccc3ccc(-c4ccc5ccn(Cc6ccccc6C)c5c4)cc32)cc1 15.1%
COc1ccccc1C(=O)N1O[C@]23C=C[C@]14C[C@@H](O)CC[C@]4(C)C2CC[C@]1(C)[C@@H]([C@H](C)/C=C/[C@H](C)C(C)C)CC[C@H]13 (stereo not given in full) 4.71%
O=C(/C=C/c1cc2c(cc1Br)OCO2)NCc1ccc(Cl)cc1 0.75%
CC(C)N1CCCCC(NC(=O)C(C)(C)C)C1=O (stereo not given) 0.73%
O=C(CCn1nnc2ccccc2c1=O)N[C@@H](Cc1c[nH]c2ccccc12)C(=O)O 2.19%
O=C(O)C1CCCN1S(=O)(=O)c1ccc(Br)cc1 (stereo not given) -0.5%
COC(=O)C1=C(C)N(Cc2ccc(C(F)(F)F)cc2)C(=NCc2ccccc2)NC1c1ccccc1C(F)(F)F (stereo not given) 1.95%
O=C(NCCC1=CCCCC1)C1CCN(S(=O)(=O)c2ccc(Cl)s2)CC1 1%
CN(CCO)c1cccc2c1S(=O)(=O)N(Cc1cn(Cc3ccc(C(F)(F)F)cc3)nn1)Cc1ccccc1O2 -1.07%
CCN(CC(=O)NCc1cccs1)C(=O)c1cccc(S(=O)(=O)Nc2ccccc2OC)c1 -2.88%
COc1ccc(OCCCC(=O)Nc2nnc(C3CCCO3)s2)cc1 (stereo not given) -2.42%
CC(NCC(=O)Nc1cc(Cl)cc(Cl)c1)c1ccccc1 (stereo not given) -5.58%
COc1ccc(CC(N)c2csc(NC(=O)Nc3ccc(C(C)C)cc3)n2)cc1 (stereo not given) 30.9%
Cc1noc(C)c1S(=O)(=O)Nc1ccc(C(=O)O)cc1 -0.8%
CNC(=O)COc1ccc(S(=O)(=O)Nc2ccccc2)cc1 0.86%
CC(C)(C)c1ccc(CSc2nnc(-c3cccs3)o2)cc1 -0.86%
COC(=O)c1c(-c2ccc(OC)cc2)c2c(c3c4ccccc4n(S(=O)(=O)c4ccc(C)cc4)c13)C(=O)N(C)C2 14.9%
Nc1nc(CSc2nnnn2-c2ccccc2)nc(Nc2ccccc2)n1 7.48%
CC(C)OC(=O)c1ccc(COc2ccc3ccc(=O)oc3c2)o1 -0.52%
C#CCCN([C@H](C(=O)OC)C(C)C)S(=O)(=O)c1ccc(F)cc1Br 2.16%
CCCS(=O)(=O)Nc1c(C(=O)O)[nH]c2ccccc12 0.99%
CSc1ccc(/C=N/N2CCN(Cc3ccccc3Cl)CC2)cc1 -3.03%
COc1ccc(-c2ccccc2C2Cc3nnccc3CN2C(=O)Nc2ccccc2)cc1 (stereo not given) 8.81%
O=S1(=O)c2ccc(Br)cc2OC[C@H](Cc2ccccc2)N1Cc1cn(Cc2ccccc2)nn1 9.1%
CC(=O)Nc1ccc(CN2CCC(Oc3ccc(C(=O)N4CCCC4)cc3)CC2)cc1 -7.88%
O=C(CSc1nnc(-c2cccc(Cl)c2)n1Cc1ccco1)Nc1ccc(OCc2ccccc2)cc1 8.04%
COc1ccc2c(C(C)c3ccc(N)cc3)cn(C)c2c1 (stereo not given) 5.87%
CN(C)Cc1ccc(F)cc1Sc1cc(Cl)ccc1Cl -7.65%
Cc1ccc(S(=O)(=O)N(C)CC(=O)NCCc2c[nH]c3ccccc23)cc1 0.8%
COc1ccc([C@H]2OC(=O)C[C@H]2C(=O)N2CCN(c3ccccc3F)CC2)cc1OC -0.41%
C=CCOC/C=C/C#CCN(CC=C)Cc1ccc(OC)cc1OC -2.46%
O=C(O)C(=Cc1ccccc1[N+](=O)[O-])c1ccccc1 -2.74%
CCc1ccccc1NC(=O)CSc1nnc(-c2cccs2)o1 -0.17%
C[C@@H](NC(=O)c1ccccc1OCC(=O)Nc1ccc(I)cc1)C(=O)N(C)Cc1ccccc1 5.02%
CC(C)C[C@H](NC(=O)CC1CCCC1)C(=O)N1CCC[C@H]1C(=O)NCc1ccccc1 -2.39%
C=C(C)C1CC23C(=O)C4(C(=O)c5ccccc5)C[C@@]5(C)CCC(CC2C1(C)C)(C4=O)C35OC (stereo not given in full) 8.07%
O=S1(=O)CC(N2CCN(CCO)CC2)CN1Cc1cn(Cc2cccc(Cl)c2)nn1 (stereo not given) 1.81%
CCOC(=O)c1cnc(SCC(=O)Nc2cccc(OC)c2)nc1N 1.08%
COc1ccc(C(=O)OCCN2CCN(C3CN(Cc4cn(Cc5ccccc5F)nn4)S(=O)(=O)C3)CC2)cc1OC (stereo not given) 1.05%
C[C@H]1CN([C@@H](C)CO)C(=O)CCCn2nncc2CO[C@@H]1CN(C)C(=O)Nc1ccc(N2CCN(C)CC2)cc1 4.52%
COC(=O)[C@]1(C#N)CC(=O)N(CC2CCCCC2)[C@@H]1c1ccccc1 0.85%
COC(=O)C1=C(C)NC(=S)NC1c1ccc(OC)cc1 (stereo not given) 1.6%
COC(=O)[C@]12C[C@H](CC(=O)NCCc3ccccc3OC)C(=O)N(Cc3ccccc3)C1=C[C@H](C(C)C)O[C@@H]2C1CC1 0.77%
CC(CC(=O)N1CCN(c2ccccc2)CC1)S(=O)(=O)c1ccc2c(c1)NC(=O)CS2 (stereo not given) -1.08%
O=C(N/N=C/c1cc([N+](=O)[O-])ccc1O)/C(=C\c1cccs1)NC(=O)c1ccccc1 32.3%
CC1CCN(C(=O)c2ncn3c2C(=O)N[C@@H](C)C3)CC1 1.9%
O=C(NS(=O)(=O)c1cccs1)[C@H]1O[C@@H](n2ccc(=O)[nH]c2=O)[C@H](O)[C@@H]1O 1.16%
CCOc1ccc(-n2c(SCC(=O)Nc3cc(C)c(NC(=O)c4ccccc4)cc3OC)nnc2-c2cccs2)cc1 10.2%
CCOC(=O)c1csc(NC(=O)C2CCCN(S(=O)(=O)c3ccc(Cl)s3)C2)n1 (stereo not given) 3.09%
CCCc1cc(=O)[nH]c(SCC(=O)Nc2ccc(S(=O)(=O)N3CCCC3)cc2)n1 15.7%
CSc1ccc(CN(C)CC(=O)NCc2ccc(F)cc2)cc1 -7.36%

inhibition, active:
Cc1ccc(S(=O)(=O)/N=C2\C=C(NS(=O)(=O)c3ccc(C)cc3)C(=O)c3ccccc32)cc1 59.4%
NS(=O)(=O)c1ccc(NC2=CC(c3ccc(F)cc3)N(c3ccc(S(N)(=O)=O)cc3)C2=O)cc1 (stereo not given) 45.7%
Cc1cc(/C=C2/C(=N)N3C(=NC2=O)SN=C3S(C)(=O)=O)c(C)n1-c1ccccc1 58.3%
CCOC(=O)c1ccccc1N1C(=O)C2Sc3[nH]c(=O)sc3C(/C=C/c3ccccc3)C2C1=O (stereo not given) 54%
Cc1nnc(SC(C(=O)Nc2cc(Cl)cc(Cl)c2)c2ccccc2)[nH]c1=O (stereo not given) 80.2%
O=C1c2cccc3cc(Br)cc(c23)C(=O)N1Nc1ccccc1 36.1%
CN(C(=O)COC(=O)c1cc(-c2ccco2)nc2ccccc12)C1CCS(=O)(=O)C1 (stereo not given) 42.3%
O=C1c2cccc3cccc(c23)C(=O)N1CCCCCc1n[nH]c(=S)o1 38.4%
Cc1oc2cc([N+](=O)[O-])c(O)c([N+](=O)[O-])c2c1C(=O)c1ccc(Br)cc1 67.6%
Oc1ccc(-c2[nH]ncc2-c2nc3ccccc3s2)c(O)c1 34.9%
O=C(O)CCn1cc(/C=C/C(=O)c2ccc(Cl)cc2)c(-c2cccc(Br)c2)n1 82.8%
CCOc1ccc(-n2c(O)c(/C=N/Nc3nnc(C)c(=O)[nH]3)c3ccccc3c2=O)cc1 47.2%
O=C(N/N=C/c1c(Cl)[nH]c2ccccc12)c1sc2ccccc2c1Cl 35.6%
Cc1ccc(S(=O)(=O)NCCC(c2ccccc2)c2ccccc2)cc1C(=O)O 42.4%
O=C(Nc1nc(-c2ccco2)c(-c2ccco2)s1)c1ccco1 70.5%
COc1ccc(S(=O)(=O)NCCc2c[nH]c3ccccc23)cc1OC 35.2%
CCc1ccc(OC(C)C(=O)Nc2ccc(S(=O)(=O)Nc3cc(C)on3)cc2)cc1 (stereo not given) 36.2%
Clc1ccccc1CSc1nnc(-c2ccco2)c(-c2ccco2)n1 54.8%
CC(=N\NC(=O)c1cc(Br)ccc1O)/C(=N/O)C(=O)Nc1ccccc1 36.5%
COc1ccc(C(=O)/C=C/c2ccc(-c3ccccc3)cc2)cc1CSCC(=O)O 63.2%
